PubChem BioAssay (NCI)
Several values for one entry are separate records, joined by “and”; a condition that tells them apart may be missing. Equal entries are not always repeated. The panel holds about 83,000 compounds, 20% with a hit somewhere; the sample as a whole holds those more often.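 48-hour exposure, single concentration, 96-well plates; percent growth endpoint where 0 means no net growth. Active: below 10.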 Activity calls are given as the source filed them.

How the values were obtained:
Test in all cases: NCI-60 one-dose screen, 48 h (100 = growth as untreated, 0 = no growth, -100 = all killed)
Details in all cases: 10 µM unless noted
HCT-15 colon = test system: HCT-15 colon
HT29 colon = test system: HT29 colon
SNB-75 CNS = test system: SNB-75 CNS
SNB-19 CNS = test system: SNB-19 CNS
U251 CNS = test system: U251 CNS
PC-3 prostate = test system: PC-3 prostate
SK-MEL-5 melanoma = test system: SK-MEL-5 melanoma
UACC-62 melanoma = test system: UACC-62 melanoma
LOX IMVI melanoma = test system: LOX IMVI melanoma
SK-MEL-28 melanoma = test system: SK-MEL-28 melanoma

Structure (SMILES)	growth (HCT-15 colon)	growth (HT29 colon)	growth (SNB-75 CNS)	growth (SNB-19 CNS)	growth (U251 CNS)	growth (PC-3 prostate)	growth (SK-MEL-5 melanoma)	growth (UACC-62 melanoma)	growth (LOX IMVI melanoma)	growth (SK-MEL-28 melanoma)
Cc1cc2nc3ccc(=[N+](C)C)cc-3sc2cc1N	8.48% (active) and 7.46% (active)	3.91% (active) and 19.4% (inactive)	88.2% (inactive) and 22.1% (inactive)	-17.2% (active) and -4.45% (active)	1.01% (active) and -31% (active)	-1.87% (active) and -5.43% (active)	-92.2% (active) and -90.1% (active)	-31.9% (active) and 23.3% (inactive)	-19.1% (active) and -29.2% (active)	-9.76% (active) and 20.1% (inactive)
N#Cc1c(N)nc2c(c(-c3ccc(Cl)cc3)nn2-c2ccccc2)c1C#N	98.6% [100 µM] (inactive)	106% [100 µM] (inactive)	104% [100 µM] (inactive)	99.6% [100 µM] (inactive)	92.8% [100 µM] (inactive)	98.6% [100 µM] (inactive)	103% [100 µM] (inactive)	97.9% [100 µM] (inactive)	96.6% [100 µM] (inactive)	114% [100 µM] (inactive)
CC1CC(O)CC(C)(C)C1.CC1CC(O)CC(C)(C)C1.CC1CC(O)CC(C)(C)C1.CC1CC(O)CC(C)(C)C1.[Ti] (stereo not given)	110% (inactive)	97.2% (inactive)	113% (inactive)	93.4% (inactive)	99.2% (inactive)	90.4% (inactive)	104% (inactive)	76.2% (inactive)	106% (inactive)	118% (inactive)
CN(C)c1ccc(C(=N)c2ccc(N(C)C)cc2)cc1	23.5% (inactive) and 20.9% (inactive)	2.09% (active) and 4.13% (active)	-30.8% (active) and 8.36% (active)	41.1% (inactive) and 38.3% (inactive)	16.6% (inactive) and 17.1% (inactive)	66% (inactive) and 47.3% (inactive)	7.19% (active) and 22.7% (inactive)	31.4% (inactive) and 31.8% (inactive)	28.9% (inactive) and 33.9% (inactive)	44% (inactive) and 36% (inactive)
Cc1nc2c(=O)[nH]c(=S)[nH]c2[nH]c1=O	105% (inactive) and 104% (inactive)	104% (inactive) and 105% (inactive)	97.4% (inactive) and 84.1% (inactive)	104% (inactive) and 102% (inactive)	113% (inactive) and 104% (inactive)	105% (inactive) and 96.7% (inactive)	111% (inactive)	104% (inactive) and 100% (inactive)	96% (inactive)	111% (inactive) and 112% (inactive)
CS(=O)(=O)c1nsc(N)n1	107% (inactive)	101% (inactive)	93.2% (inactive)	98.5% (inactive)	102% (inactive)	98% (inactive)	102% (inactive)	102% (inactive)	98.2% (inactive)	109% (inactive)
CCn1c2ccc(N(C)C)cc2c2cc(N(C)C)ccc21	112% (inactive)	78.9% (inactive)	99.3% (inactive)	102% (inactive)	93.9% (inactive)	72.9% (inactive)	97.6% (inactive)	91.9% (inactive)	96.8% (inactive)	98.9% (inactive)
Cn1c(-c2ccccc2)cc(=O)cc1-c1ccccc1	22.7% (inactive)	24.7% (inactive)	119% (inactive)	89% (inactive)	82.7% (inactive)	67.1% (inactive)	95.3% (inactive)	81.5% (inactive)	73.2% (inactive)	118% (inactive)
ON=C(C1CCCCC1)C1CCCCC1	106% (inactive)	103% (inactive)	87.3% (inactive)	100% (inactive)	98.1% (inactive)	98.1% (inactive)	108% (inactive)	91.8% (inactive)	95.6% (inactive)	102% (inactive)
CC(C)(C)C1CCC(=NO)CC1 (stereo not given)	106% (inactive)	95% (inactive)	85.6% (inactive)	96% (inactive)	99.9% (inactive)	86.7% (inactive)	104% (inactive)	99.4% (inactive)	99.8% (inactive)	110% (inactive)
N=C(N)N1CCc2ccccc2C1	109% (inactive) and 103% (inactive)	102% (inactive) and 105% (inactive)	98% (inactive) and 109% (inactive)	99.9% (inactive) and 103% (inactive)	89.2% (inactive) and 98.4% (inactive)	89.3% (inactive) and 128% (inactive)	102% (inactive) and 111% (inactive)	99.3% (inactive) and 99% (inactive)	84.3% (inactive) and 113% (inactive)	109% (inactive)
Cc1cc(O)c(C(C)C)cc1N=O	94.3% (inactive) and 98.9% (inactive)	114% (inactive) and 94.1% (inactive)	96.7% (inactive)	96.1% (inactive) and 99.4% (inactive)	97.6% (inactive)	109% (inactive) and 97.6% (inactive)	99.6% (inactive) and 104% (inactive)	99.7% (inactive) and 103% (inactive)	88.5% (inactive) and 99.5% (inactive)	110% (inactive) and 113% (inactive)
CCOC(C)=N	105% (inactive)	102% (inactive)	93.2% (inactive)	104% (inactive)	104% (inactive)	99.3% (inactive)	109% (inactive)	102% (inactive)	100% (inactive)	112% (inactive)
O=[N+]([O-])c1ccc(N2CCN=N2)cc1	80% (inactive)	88.4% (inactive)	89.2% (inactive)	94.7% (inactive)	88.1% (inactive)	73.8% (inactive)	93.3% (inactive)	68.7% (inactive)	73.3% (inactive)	93.7% (inactive)
CCCCCCC(C)CC1=C(O)c2ccccc2C(=O)C1=O (stereo not given)	28.4% (inactive)	66.6% (inactive)	61.6% (inactive)	46% (inactive)	46.3% (inactive)	33.9% (inactive)	11.9% (inactive)	29.9% (inactive)	10.2% (inactive)	64.4% (inactive)
CC(C)(C)OC(=O)c1ccc(NCc2cc(O)ccc2O)cc1	-30.1% (active)	73.5% (inactive)	30.5% (inactive)	62.6% (inactive)	20.5% (inactive)	12.5% (inactive)	52.4% (inactive)	8.79% (active)	24.3% (inactive)	8.43% (active)
OCc1ccccc1F	15% (inactive)	31.3% (inactive)	126% (inactive)	103% (inactive)	80.5% (inactive)	71.9% (inactive)	95.7% (inactive)	84% (inactive)	75.8% (inactive)	103% (inactive)
Oc1ccc(O)c(-c2ccccc2)c1	22.8% (inactive)	102% (inactive)	58.2% (inactive)	67.5% (inactive)	41.4% (inactive)	64.3% (inactive)	42.9% (inactive)	71.3% (inactive)	49.3% (inactive)	77.4% (inactive)
COc1ccccc1OCC(O)CO (stereo not given)	95.1% (inactive) and 105% (inactive)	100% (inactive) and 103% (inactive)	87.7% (inactive) and 90.7% (inactive)	96.4% (inactive) and 84.9% (inactive)	96.9% (inactive) and 81.3% (inactive)	52.3% (inactive) and 91.5% (inactive)	104% (inactive) and 100% (inactive)	100% (inactive)	99.5% (inactive) and 100% (inactive)	95.5% (inactive) and 108% (inactive)
Nc1ccccc1SC(CC(=O)c1ccccc1)c1cccc([N+](=O)[O-])c1 (stereo not given)	66.3% (inactive) and 49.4% (inactive)	11.5% (inactive) and 30.2% (inactive)	74.9% (inactive) and 78.1% (inactive)	89.8% (inactive)	57.5% (inactive) and 61.1% (inactive)	75% (inactive) and 71.6% (inactive)	96.3% (inactive)	85.5% (inactive) and 94% (inactive)	33.5% (inactive) and 10.9% (inactive)	96% (inactive) and 102% (inactive)
NC1=NC(c2ccccc2)N=C(Nc2ccccc2)N1 (stereo not given)	102% (inactive) and 98.9% (inactive)	62.4% (inactive) and 60.7% (inactive)	53.1% (inactive) and 12.8% (inactive)	67% (inactive) and 76% (inactive)	42.8% (inactive) and 44.5% (inactive)	65.1% (inactive) and 70.9% (inactive)	69.6% (inactive) and 35.6% (inactive)	89% (inactive)	85.8% (inactive) and 83% (inactive)	87.8% (inactive) and 102% (inactive)
COc1ccc(/C=N/NC(N)=S)cc1	106% (inactive)	102% (inactive)	87.7% (inactive)	100% (inactive)	96.7% (inactive)	86.9% (inactive)	104% (inactive)	101% (inactive)	95.8% (inactive)	112% (inactive)
O=C(c1ccccc1)C1(Br)CCCCC1	99.1% (inactive)	120% (inactive)	95.2% (inactive)	92% (inactive)	95.6% (inactive)	99.2% (inactive)	95.7% (inactive)	90.5% (inactive)	86.7% (inactive)	101% (inactive)
